Results reported in PubChem BioAssay (NCATS).

Molecular target: Glucocorticoid receptor (Homo sapiens) (UniProt P04150)
Test: GR-GFP Redistribution (AID 450)
Details: U2OS GR-GFP nuclear translocation, laser cytometry, 2 h;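 active means compounds whose dose series gives a full or clear partial fitted curve of increased nuclear translocation; inconclusive means weak partial curve or effect only at the top dose; inactive means no dose-dependent translocation response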
Source text: NIH Molecular Libraries Screening Centers Network [MLSCN]
NIH Chemical Genomics Center [NCGC]
The glucocorticoid receptor (GR) Redistribution assay (BioImage) enables the visualization of GR cytoplasmic to nuclear translocation by the use of a GR-GFP fusion. GR is normally cytosolic, however ligands such as dexamethasone, cause nuclear translocation where the protein binds to response elements and interacts with various co-factors to modulate transcription. Because both functional agonists and antagonists can induce nuclear translocation, this assay can detect ligands regardless of their effects on gene expression. GR-GFP expressing U20S cells were used here. Dexamethasone was the positive control for translocation and data normalization. Detection of nuclear translocation was performed in 1536-well plates using the Acumen laser scanning plate cytometer (TTP LabTech). Validation of this assay and a detailed protocol have been described.
NCGC Assay Protocol Summary:
GR-GFP U2OS cells were maintained in DMEM with Glutamax and high glucose, 1% v/v penicillin-streptomycin, and 0.5 mg/mL Geneticin. For cell culture, 10% […] fetal bovine serum (FBS) was used (Invitrogen #26140-079). For cell plating 10% dextran, charcoal-stripped FBS (Hyclone SH30068.03) was used. U2OS cells were trypsin treated, suspended in medium, and passed through a 40 um basket filter. The cells were seeded at 600 cells/5 uL/well into clear-bottom black sided 1536-well plates and incubated for approximately 20 hrs, 37degC, 5%, CO2 in a tissue culture incubator. Twenty-three nL of compound was delivered by pin tool and the plates were incubated as above for 2 hrs. The compounds were tested as a 7-point titration ranging from 46 uM to 0.6 nM. The cells were fixed using the Kalypsys Washer/Dispenser station. The fixing protocol involved aspiration of the cell media, addition of 6 uL/well of PBS, aspiration of PBS, addition of 5uL/well of 100% methanol, aspiration of methanol, and addition of 3 uL/well PBS with 1.5 uM propidium iodide (PI). The plates were read by the Acumen Explorer using a 1 x 8 um scan of the whole well area. PI fluorescence triggered the collection of PI and GFP signals. A nuclei population was defined by a 10 to 100 um width and depth filter that eliminated small and large fluorescent particles. Two subpopulations of nuclei were then defined by peak intensity of GFP fluorescence to obtain translocated and untranslocated objects. The number of translocated objects was used for data normalization.
Keywords: NIH Roadmap, MLSCN, MLI, MLSMR, sOGT, qHTS, NCGC
Potency means the concentration at half of the fitted maximal effect.

Chain of Glucocorticoid receptor (Homo sapiens) (P04150 whole entry, looked up): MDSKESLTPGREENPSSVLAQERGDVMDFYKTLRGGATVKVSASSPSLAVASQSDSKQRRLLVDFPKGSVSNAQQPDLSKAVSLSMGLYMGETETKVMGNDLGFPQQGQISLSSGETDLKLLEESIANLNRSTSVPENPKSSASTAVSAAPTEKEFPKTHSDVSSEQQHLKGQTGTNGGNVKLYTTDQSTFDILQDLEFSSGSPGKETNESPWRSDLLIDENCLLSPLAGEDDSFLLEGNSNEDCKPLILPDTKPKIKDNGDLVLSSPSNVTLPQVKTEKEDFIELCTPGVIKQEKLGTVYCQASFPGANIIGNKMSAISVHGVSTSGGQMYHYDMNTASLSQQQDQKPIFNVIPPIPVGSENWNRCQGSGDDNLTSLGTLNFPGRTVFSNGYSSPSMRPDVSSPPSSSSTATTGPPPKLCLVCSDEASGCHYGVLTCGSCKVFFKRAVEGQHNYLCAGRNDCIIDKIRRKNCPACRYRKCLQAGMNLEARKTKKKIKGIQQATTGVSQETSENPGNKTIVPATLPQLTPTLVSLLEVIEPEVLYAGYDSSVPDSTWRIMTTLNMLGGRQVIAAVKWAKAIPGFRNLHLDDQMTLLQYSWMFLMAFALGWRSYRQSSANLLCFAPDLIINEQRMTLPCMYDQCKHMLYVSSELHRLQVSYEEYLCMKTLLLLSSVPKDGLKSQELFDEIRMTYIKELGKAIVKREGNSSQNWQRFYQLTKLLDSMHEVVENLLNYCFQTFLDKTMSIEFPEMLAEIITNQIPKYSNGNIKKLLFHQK

Potency, inactive:
Fc1ccc(Nc2nc(-c3cccnc3)nc3ccccc23)cc1 > 46 µM
CCCCC[C@H](O)/C=C\[C@@H]1[C@H](O)CC(=O)[C@@H]1CCCCCCC(=O)O > 20.6 µM
COc1ccc2c(c1)N(C[C@@H](C)CN(C)C)c1ccccc1S2 > 20.6 µM
C[N+]1(C)CCC[C@H]1C(=O)[O-] > 20.6 µM
CC[C@@H]1OC(=O)[C@H](C)[C@H](O[C@@H]2C[C@](C)(OC)[C@H](O)[C@H](C)O2)[C@H](C)[C@H](O[C@@H]2O[C@@H](C)C[C@@H](N(C)C)[C@@H]2O)[C@](C)(O)C[C@H](C)C(=NOCOCCOC)[C@H](C)[C@H](O)[C@]1(C)O > 20.6 µM
C#C[C@@]1(OC(C)=O)CC[C@@H]2[C@@H]3CCC4=C[C@@H](OC(C)=O)CC[C@H]4[C@H]3CC[C@]21C > 20.6 µM
Cn1nnnc1SCC1=C(C(=O)O)N2C(=O)[C@@H](NC(=O)[C@@H](O)c3ccccc3)[C@@H]2SC1 > 20.6 µM
C[C@@]12CCC(=O)C[C@@H]1CC(=O)[C@H]1[C@H]3CCC[C@]3(C)C(=O)C[C@@H]12 (tested in a mixture with another compound) > 20.6 µM
CCC[C@H]1C[C@H](C(=O)N[C@H]([C@@H]2O[C@H](SC)[C@@H](O)[C@H](O)[C@@H]2O)[C@H](C)O)N(C)C1 > 20.6 µM
CC(C)(C)NC(=O)[C@@H]1C[C@H]2CCCC[C@@H]2CN1C[C@H](O)[C@H](Cc1ccccc1)NC(=O)[C@@H](CC(N)=O)NC(=O)c1ccc2ccccc2n1 > 20.6 µM
C[N+]1(C)C[C@@H](O)C[C@@H]1C(=O)[O-] > 20.6 µM
Cc1cccc(C)c1NC(=O)[C@H](C)N > 20.6 µM
Cc1ccccc1N1C(=O)c2cc(S(N)(=O)=O)c(Cl)cc2N[C@H]1C > 20.6 µM
NC[C@@H]1O[C@H](O[C@H]2[C@H](O)[C@H](O[C@@H]3O[C@H](CO)[C@@H](O)[C@H](N)[C@@H]3O)[C@@H](N)C[C@H]2N)[C@@H](O)[C@H](O)[C@@H]1O > 20.6 µM
CO[C@]1(NC(=O)C2SC(=C(C(N)=O)C(=O)O)S2)C(=O)N2C(C(=O)O)=C(CSc3nnnn3C)CS[C@H]21 (stereo not given in full) > 20.6 µM
COc1c2c(nc3ccccc13)O[C@H]([C@@](C)(O)CO)C2 > 20.6 µM
CN[C@]1(C)[C@H]2CC[C@@H](C2)C1(C)C > 20.6 µM
CN(C)CCn1nnnc1SCC1=C(C(=O)O)N2C(=O)[C@@H](NC(=O)Cc3csc(N)n3)[C@@H]2SC1 > 20.6 µM
COC(=O)C1=C(C)NC(C)=C(C(=O)OCCN(C)Cc2ccccc2)[C@H]1c1cccc([N+](=O)[O-])c1 > 20.6 µM
CCOC(=O)Oc1c(OC)cc(C(=O)O[C@H]2C[C@H]3CN4CCc5c([nH]c6cc(OC)ccc56)[C@@H]4C[C@H]3[C@@H](C(=O)OC)[C@@H]2OC)cc1OC > 20.6 µM
CNCCC=C1c2ccccc2C=Cc2ccccc21 > 20.6 µM
CC(=O)N(C[C@@H](C)C(=O)O)c1c(I)cc(I)c(N)c1I > 20.6 µM
CN(C)c1ccc(O)c2c1C[C@H]1C[C@H]3[C@@H](N(C)C)C(=O)C(C(N)=O)=C(O)[C@]3(O)C(=O)C1=C2O > 20.6 µM
C[C@H]1[C@@H](O)[C@@H](C)\C=C/C=C\C=C/C=C\C=C/C=C\C=C/[C@@H](O[C@H]2O[C@@H](C)[C@@H](O)[C@@H](N)[C@@H]2O)C[C@@H]2O[C@](O)(C[C@@H](O)C[C@@H](O)[C@@H](O)CC[C@@H](O)C[C@@H](O)CC(=O)O[C@H]1C)C[C@@H](O)[C@H]2C(=O)O (stereo in doubt) > 20.6 µM
COc1ccc(OC)c([C@H](O)CNC(=O)CN)c1 > 20.6 µM
CCN[C@@H]1CN(CCCOC)S(=O)(=O)c2sc(S(N)(=O)=O)cc21 > 20.6 µM
C=C1CC[C@H](O)C/C1=C/C=C1\CCC[C@]2(C)[C@H]1CC[C@H]2[C@@H](C)/C=C\[C@@H](C)C(C)C > 20.6 µM
CN(C)c1ccc(-c2nccc(NCc3ccccc3)n2)cc1 > 46 µM
CCN1CCC[C@@H](OC(=O)C(c2ccccc2)c2ccccc2)C1 > 20.6 µM
C[C@H](Oc1ccccc1)C(=O)N[C@@H]1C(=O)N2[C@@H]1SC(C)(C)[C@@H]2C(=O)O > 20.6 µM
Cc1ccccc1OC[C@H](O)CO > 20.6 µM
C=Cc1c(C)c2cc3nc(cc4[nH]c(cc5nc(cc1[nH]2)C(C)=C5CCC(=O)O)c(CCC(=O)OC)c4C)[C@@]1(C)C3=CC=C(C(=O)OC)[C@H]1C(=O)OC (tested in a mixture with another compound) > 20.6 µM
COc1cc2cc3c4cc(OC)c(OC)cc4cc[n+]3c(C)c2cc1OC > 20.6 µM
C[C@@H]1CCc2cc(F)cc3c(=O)c(C(=O)O)cn1c23 > 20.6 µM
CN(C)CCO[C@@H](c1ccc(Cl)cc1)c1ccccn1 > 20.6 µM
CC(=C(CCOP(=O)(O)O)SC(=O)c1ccccc1)N(C=O)Cc1cnc(C)nc1N > 20.6 µM
C[C@H](N[C@@H](C)COc1ccccc1)[C@H](O)c1ccc(O)cc1 > 20.6 µM
CN1CCCN([C@@H](c2ccccc2)c2ccc(Cl)cc2)CC1 > 20.6 µM
CS(=O)(=O)c1ccc([C@H](O)[C@H](CF)NC(=O)C(Cl)Cl)cc1 > 20.6 µM
C[C@]1(OC(=O)/C=C\c2ccccc2)C[C@@H](O)[C@@]2(O)C=CO[C@@H](O[C@H]3O[C@@H](CO)[C@@H](O)[C@@H](O)[C@@H]3O)[C@H]21 > 20.6 µM
